Assay results as given in PubChem BioAssay (Tox21).
Records with an inconclusive call do not appear. Activity calls are given as the source filed them. Unless noted, the call rests on the fitted dose curve; in most records, active means well fitted curve in the direction sought with a large enough effect in the repeat runs; inconclusive means weak or mixed curves; inactive means no such curve, though single readings can be large; an effect the other way counts as inactive or inconclusive.

Key:
[1] = qHTS assay for small molecule agonists of the p53 signaling pathway (AID 651631; calls by dose curve; further: nearly all actives have a fitted effect of over 15% in size)
How it was run: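 p53RE-bla HCT-116 cells; compounds 16 h, 37 °C; LiveBLAzer B/G FRET substrate 2 h RT; fluorescence intensity read-out, qHTS format.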

[2] = qHTS assay for small molecules that induce genotoxicity in human embryonic kidney cells expressing luciferase-tagged ATAD5 (AID 651632); further: nearly all actives have a fitted effect of over 15% in size
How it was run: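 ATAD5-luc HEK293T, 2,000 cells/well; cpd or DMSO pin-transferred; 16 hr, 37C/5% CO2; Amplite 30 min RT; luminescence.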

[3] = qHTS assay for small molecule agonists of the p53 signaling pathway - cell viability (AID 651633; calls by dose curve;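 further: p53RE-bla HCT reporter cells with a stable beta-lactamase p53 reporter; series mostly up to about 83 µM; nearly all actives have a fitted effect of over 30% in size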)
How it was run: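 p53RE-bla cells were treated with compound for 16 hours at 37 C. Cytotoxicity was then measured as CellTiter-Glo luminescence after 30 min at room temperature.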

[4] = qHTS assay for small molecule disruptors of the mitochondrial membrane potential - cell viability (AID 720634; calls by dose curve;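 further: human HepG2 liver cancer cells; series mostly up to about 83 µM; nearly all actives have a fitted effect of over 20% in size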)
How it was run: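 Cells: HepG2, 2,000/well, attached overnight. Compound 1 hr, 37 C/5% CO2. +m-MPI dye, +CellTiter-Glo 30 min RT. Readout: luminescence (ATP).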

[5] = qHTS assay to test for compound auto fluorescence at 590 nm (red) in HepG2 cells (AID 720674)
How it was run: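 Fluorescence at 590 nm emission following 540 nm excitation was recorded from HepG2 wells one hour after compound transfer, with DMSO-only wells as vehicle and Rose Bengal sodium equivalency as the scale.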

[6] = qHTS assay to test for compound auto fluorescence at 535 nm (green) in HepG2 cells (AID 720675)
[7] = qHTS assay to test for compound auto fluorescence at 460 nm (blue) in HEK293 cells (AID 720678)
How it was run: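 Cells were seeded and left to adhere for 4-5 hr at 37C. Compounds were then pin-transferred. After an overnight incubation at 37C under 5% CO2, intrinsic fluorescence at 405/460 nm was measured and referenced to triamterene.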

[8] = qHTS assay to test for compound auto fluorescence at 590 nm (red) in HEK293 cells (AID 720679)
How it was run: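 Each well held 2,000 HEK293 cells in medium containing 10% dialyzed FBS. Following 4-5 hr attachment at 37C, 23 nL test compound or DMSO was added; plates sat overnight, and red fluorescence (540/590nm) was recorded.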

[9] = qHTS assay to test for compound auto fluorescence at 535 nm (green) in HEK293 cells (AID 720680)
[10] = qHTS assay to test for compound auto fluorescence at 460 nm (blue) in HEK293 cell free culture (AID 720681)
How it was run: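 Compounds were added to cell-free DMEM with 10% FBS and fluorescence read directly. The blue channel used 405 nm excitation and 460 nm emission, with triamterene as the reference fluorophore.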

[11] = qHTS assay to test for compound auto fluorescence at 535 nm (green) in HEK293 cell free culture (AID 720682)
How it was run: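 Cell-free medium (DMEM, 10% FBS) receives compound or DMSO by pintool. Plate read directly at Ex 485/Em 535 nm. Signal converted to fluorescein equivalency.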

[12] = qHTS assay to test for compound auto fluorescence at 590 nm (red) in HEK293 cell free culture (AID 720683)
How it was run: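 Cell-free wells of DMEM with 10% FBS received compound, and intrinsic fluorescence was read at excitation/emission 540/590 nm. Values expressed as equivalence to Rose Bengal sodium.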

[13] = qHTS assay to test for compound auto fluorescence at 590 nm (red) in HepG2 cell free culture (AID 720684)
How it was run: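 Compounds are added to culture medium (MEM, 10% FBS) lacking cells, then fluorescence is read at excitation 540 nm, emission 590 nm, with Rose Bengal sodium as the equivalency standard.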

[14] = qHTS assay to test for compound auto fluorescence at 460 nm (blue) in HepG2 cell free culture (AID 720685)
How it was run: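 Compound (23 nL) or DMSO pinned into cell-free MEM with 10% FBS; blue fluorescence read at 405/460 nm excitation/emission, expressed as auto-fluorescence equivalency to triamterene.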

[15] = qHTS assay to test for compound auto fluorescence at 535 nm (green) in HepG2 cell free culture (AID 720686)
[16] = target: Glucocorticoid receptor (Homo sapiens) (UniProt P04150); assay: qHTS assay to identify small molecule antagonists of the glucocorticoid receptor (GR) signaling pathway (AID 720692; active means well fitted inhibition curve with a large enough effect in the signal ratio in the repeat runs, not every such curve was filed as active; the % refers to the signal ratio)
Chain of Glucocorticoid receptor (Homo sapiens) (P04150 whole entry, looked up): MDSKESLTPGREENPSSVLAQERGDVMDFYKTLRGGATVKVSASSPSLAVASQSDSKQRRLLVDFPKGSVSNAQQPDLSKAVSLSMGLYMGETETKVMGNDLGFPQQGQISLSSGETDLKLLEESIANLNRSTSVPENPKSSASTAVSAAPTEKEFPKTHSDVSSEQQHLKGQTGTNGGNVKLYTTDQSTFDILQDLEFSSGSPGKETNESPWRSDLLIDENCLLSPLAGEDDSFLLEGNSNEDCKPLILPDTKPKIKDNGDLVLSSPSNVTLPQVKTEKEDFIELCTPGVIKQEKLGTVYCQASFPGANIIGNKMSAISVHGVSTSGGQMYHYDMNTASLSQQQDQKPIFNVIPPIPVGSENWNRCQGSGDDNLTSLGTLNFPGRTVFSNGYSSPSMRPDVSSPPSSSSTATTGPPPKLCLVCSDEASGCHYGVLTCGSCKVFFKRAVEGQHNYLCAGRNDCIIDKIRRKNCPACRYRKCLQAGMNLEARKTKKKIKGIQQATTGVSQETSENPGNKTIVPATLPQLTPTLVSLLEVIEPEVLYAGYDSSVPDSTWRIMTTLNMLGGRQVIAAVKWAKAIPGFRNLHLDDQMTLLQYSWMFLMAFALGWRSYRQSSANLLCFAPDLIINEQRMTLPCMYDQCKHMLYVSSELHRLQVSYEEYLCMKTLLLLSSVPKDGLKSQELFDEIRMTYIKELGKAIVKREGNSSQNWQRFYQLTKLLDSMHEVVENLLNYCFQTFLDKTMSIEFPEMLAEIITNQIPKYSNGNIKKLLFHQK
How it was run: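 HeLa GR-bla cells; cmpd + dex 5 nM final, 18 h 37 C; LiveBLAzer B/G FRET substrate 2 h RT; fluorescence intensity read. Antagonist mode, qHTS.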

[17] = qHTS assay for small molecules that induce genotoxicity in human embryonic kidney cells expressing luciferase-tagged ATAD5 - cell viability (AID 651634; calls by dose curve; further: nearly all actives have a fitted effect of over 25% in size)
How it was run: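 Fluorescence from CellTiter-Fluor, reporting protease activity within live cells, served as the viability read-out. HEK293T cells carrying luciferase-tagged ATAD5 had been treated with compound for 15.5 hr at 37C.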

[18] = qHTS assay for small molecule disruptors of the mitochondrial membrane potential (AID 720635); further: potency means the concentration at half of the fitted maximal effect
How it was run: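 HepG2 cells exposed to compound 1 hr at 37C, then Mito-MPS dye 30 min. Ratio read of aggregate (540/590 nm) versus monomer (490/535 nm) fluorescence.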

[19] = qHTS assay to test for compound auto fluorescence at 460 nm (blue) in HepG2 cells (AID 720687)
How it was run: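 HepG2 cells in MEM with 10% FBS, attached overnight at 37 C, were exposed to compound or DMSO for 1 hr at 37 C, 5% CO2. Blue fluorescence was read at 405/460 nm, with triamterene as reference fluorophore.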

[20] = target: Glucocorticoid receptor (Homo sapiens) (UniProt P04150); assay: qHTS assay to identify small molecule agonists of the glucocorticoid receptor (GR) signaling pathway (AID 720691; active means well fitted activation curve with a large enough effect in the signal ratio in the repeat runs, not every such curve was filed as active; the % refers to the signal ratio)
How it was run: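 Fluorescence intensity from LiveBLAzer B/G FRET substrate (2 h, room temperature) reports beta-lactamase expression driven by the glucocorticoid response element in GR-bla HeLa cells after 18 h compound exposure at 37 C.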
On the % scale 0 is the no-effect control and ±100 the full control effect.

CCOC(=O)C1CC(=O)C(=C(O)C2CC2)C(=O)C1 (stereo not given)
inactive: Potency [1] | Potency [2] | Potency [3] | Potency [4] | outcome [5] | outcome [6] | outcome [7] | outcome [8] | outcome [9] | outcome [10] | outcome [11] | outcome [12] | outcome [13] | outcome [14] | outcome [15] | Potency [16]

CCCCNc1cc(C(=O)O)cc(S(N)(=O)=O)c1Oc1ccccc1
inactive: Potency [1] | Potency [2] | Potency [3] | Potency [17] | Potency [4] | fluorescence, % of fluorescein control [6] 0.0391% [at 18.6 µM] | fluorescence, % of triamterene [7] 0.191% [at 18.6 µM] | fluorescence, % of fluorescent control [8] -0.225% [at 18.6 µM] | fluorescence, % of fluorescein [9] -0.0725% [at 18.6 µM] | fluorescence, % of fluorescent control [10] -0.0083% [at 18.6 µM] | activity change [11] -0.0379% [at 18.6 µM] | fluorescence, % of fluorescent control [12] -0.0094% [at 18.6 µM] | fluorescence, % of Rose Bengal [13] 0.449% [at 18.6 µM] | fluorescence, % of fluorescent control [14] -0.0399% [at 18.6 µM] | fluorescence, % of fluorescein control [15] 0.0191% [at 18.6 µM]

CCCCCOc1ccc(C2SC(=O)NC2=O)cc1OCC (stereo not given)
active: Potency [18] 29.8 µM
inactive: Potency [1] | Potency [2] | Potency [17] | Potency [4] | outcome [5] | outcome [6] | outcome [7] | outcome [8] | outcome [9] | outcome [10] | outcome [11] | outcome [12] | outcome [13] | outcome [14] | outcome [15] | outcome [19]

Cc1ccccc1C(=O)Nc1ccc(C(=O)N2CCCC(O)c3cc(Cl)ccc32)c(C)c1 (stereo not given)
inactive: Potency [1] | Potency [2] | Potency [17] | Potency [4] | outcome [5] | outcome [6] | outcome [7] | outcome [8] | outcome [9] | outcome [10] | outcome [11] | outcome [12] | outcome [13] | outcome [14] | outcome [15] | outcome [19]
active: Potency [18] 10.6 µM

CC(C)=CCC[C@](C)(O)[C@@H]1CC=C(C)CC1
inactive: Potency [1] | Potency [2] | Potency [3] | Potency [4] | outcome [6] | outcome [7] | outcome [8] | outcome [9] | outcome [10] | outcome [11] | outcome [12] | outcome [13] | outcome [14] | outcome [15] | outcome [19] | Potency [20]
active: Potency [18] 30.6 µM

OCCN(CCO)c1ccccc1
inactive: Potency [1] | Potency [2] | Potency [3] | Potency [17] | Potency [4] | outcome [5] | outcome [6] | outcome [7] | outcome [9] | outcome [11] | outcome [12] | outcome [13] | outcome [14] | outcome [15] | Potency [16]

CCCNC(C)C(=O)Nc1c(C)csc1C(=O)OC (stereo not given)
inactive: Potency [1] | Potency [2] | Potency [3] | Potency [4] | Potency [18] | fluorescence, relative to Rose Bengal [5] 0.288% [at 18.6 µM] | fluorescence, % of fluorescein control [6] -0.0675% [at 18.6 µM] | fluorescence, % of triamterene [7] -0.0757% [at 18.6 µM] | fluorescence, % of fluorescent control [8] -0.0511% [at 18.6 µM] | fluorescence, % of fluorescein [9] -0.0722% [at 18.6 µM] | fluorescence, % of fluorescent control [10] -0.0092% [at 18.6 µM] | activity change [11] -0.0482% [at 18.6 µM] | fluorescence, % of fluorescent control [12] 0.0164% [at 18.6 µM] | fluorescence, % of Rose Bengal [13] -0.056% [at 18.6 µM] | fluorescence, % of fluorescent control [14] -0.0067% [at 18.6 µM] | fluorescence, % of fluorescein control [15] 0.063% [at 18.6 µM] | Potency [20] | Potency [16]

CC(C)S
inactive: Potency [1] | Potency [2] | Potency [3] | Potency [4] | Potency [18] | outcome [5] | outcome [6] | outcome [8] | outcome [9] | outcome [10] | outcome [12] | outcome [13] | outcome [14] | outcome [15] | outcome [19] | Potency [20] | Potency [16]

COc1cc(N)c(Cl)cc1C(=O)NC1CCN(Cc2ccccc2)CC1
inactive: Potency [1] | Potency [2] | Potency [3] | Potency [17] | Potency [4] | fluorescence, % of fluorescein control [6] 0.0143% [at 18.6 µM] | fluorescence, % of triamterene [7] 0.111% [at 18.6 µM] | fluorescence, % of fluorescein [9] 0.0161% [at 18.6 µM] | fluorescence, % of fluorescent control [10] -0.0892% [at 18.6 µM] | activity change [11] -0.0003% [at 18.6 µM] | fluorescence, % of fluorescent control [12] 0.0929% [at 18.6 µM] | fluorescence, % of Rose Bengal [13] 0.723% [at 18.6 µM] | fluorescence, % of fluorescent control [14] 2.92% [at 18.6 µM] | fluorescence, % of fluorescein control [15] -0.0056% [at 18.6 µM] | fluorescence, % of fluorescent control [19] 0.034% [at 18.6 µM] | Potency [20] | Potency [16]

CC(C)C(=O)OCC(C)(C)C(O)C(C)C (stereo not given)
inactive: Potency [1] | Potency [2] | Potency [17] | Potency [4] | Potency [18] | outcome [5] | outcome [6] | outcome [7] | outcome [8] | outcome [9] | outcome [10] | outcome [11] | outcome [12] | outcome [13] | outcome [14] | outcome [15] | outcome [19] | Potency [20]

C[C@]12C(=O)OC(=O)[C@H]1[C@H]1C=C[C@@H]2C1
inactive: Potency [1] | Potency [2] | Potency [3] | Potency [17] | Potency [4] | outcome [5] | outcome [6] | outcome [7] | outcome [9] | outcome [11] | outcome [12] | outcome [13] | outcome [14] | outcome [15] | Potency [20] | Potency [16]

CO[C@@]1(NC(=O)CSCC#N)C(=O)N2C(C(=O)O)=C(CSc3nnnn3C)CS[C@@H]21
inactive: Potency [1] | Potency [2] | Potency [3] | Potency [4] | Potency [18] | outcome [6] | outcome [9] | outcome [10] | outcome [11] | outcome [12] | outcome [13] | outcome [14] | outcome [15] | outcome [19]

ICCc1ccccc1
inactive: Potency [1] | Potency [2] | Potency [3] | Potency [17] | Potency [4] | outcome [6] | outcome [7] | outcome [9] | outcome [11] | outcome [12] | outcome [13] | outcome [14] | outcome [15] | outcome [19]

OCc1ccccc1O
inactive: Potency [1] | Potency [2] | Potency [17] | Potency [4] | Potency [18] | outcome [5] | outcome [6] | outcome [7] | outcome [8] | outcome [9] | outcome [10] | outcome [11] | outcome [12] | outcome [13] | outcome [14] | outcome [15] | outcome [19] | Potency [20] | Potency [16]
